Structures are written as SMILES. Compounds without any hit were thinned out: in the full panel of roughly 83,000, 20% have a hit.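 Results are percent growth after 48 hours of single-concentration exposure. 100 means growth as in untreated cells, lower positive values show inhibition; negative values down to -100 show cell death.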 Values without a mark were called inactive. Activity calls are given as the source filed them. Rule for the calls: active = growth percent below 10; inactive = the rest.

Test systems include DU-145 prostate; K-562 leukemia; MALME-3M melanoma; MDA-MB-231 breast; RXF 393 renal; SF-268 CNS; SF-295 CNS; SF-539 CNS; UACC-257 melanoma; M14 melanoma; HCT-15 colon; HT29 colon; SNB-75 CNS; SNB-19 CNS; U251 CNS; PC-3 prostate; SK-MEL-5 melanoma; UACC-62 melanoma; LOX IMVI melanoma; SK-MEL-28 melanoma.
Assay in all cases: NCI-60 one-dose screen, 48 h (100 = growth as untreated, 0 = no growth, -100 = all killed)
Common to all, as to details: 10 µM unless noted

As for `COc1nc2ccc(C)cc2cc1-c1nc2c(cnn2-c2ccc(Br)cc2)c(=O)[nH]1`, the growth with DU-145 prostate is 53.4%; with K-562 leukemia, 16%; in the assay with MALME-3M melanoma, 73%; in the assay on MDA-MB-231 breast, 76.1%; in the assay on RXF 393 renal it was 15.9%; in the assay with SF-268 CNS, 49.6%. Moreover, the growth was 26.7% with SF-295 CNS; 12.1% with SF-539 CNS; 47.4% in the assay on UACC-257 melanoma; 27.7% in the assay on M14 melanoma; 40.5% in the assay on HCT-15 colon; 10.3% in the assay on HT29 colon. Moreover, the growth in the assay on SNB-75 CNS was 25.9%; in the assay with SNB-19 CNS, 41.8%; in the assay with U251 CNS, 15.2%; in the assay on PC-3 prostate it was 28.1%; in the assay with SK-MEL-5 melanoma, 51.1%; with UACC-62 melanoma, 29.1%. For the same molecule, the growth in the assay on LOX IMVI melanoma is 34.1%; in the assay with SK-MEL-28 melanoma it was 39.3%.
As to `Cc1ccccc1C(=O)NN`, the growth in the assay with DU-145 prostate was 120%; in the assay on K-562 leukemia, 104%; in the assay with MALME-3M melanoma, 106%; with MDA-MB-231 breast, 126%; in the assay on RXF 393 renal, 118%; in the assay on SF-268 CNS, 120%. For the same molecule, the growth with SF-295 CNS was 106%; in the assay with SF-539 CNS it was 114%; with UACC-257 melanoma, 103%; in the assay with M14 melanoma it was 107%; with HCT-15 colon, 106%; in the assay on HT29 colon, 98.9%. The growth is 91.1% with SNB-75 CNS; 105% with SNB-19 CNS; 104% in the assay on U251 CNS; 92.8% in the assay with PC-3 prostate; 119% in the assay with SK-MEL-5 melanoma; 101% with UACC-62 melanoma. For the same molecule, the growth in the assay on LOX IMVI melanoma was 109%; in the assay on SK-MEL-28 melanoma it was 115%.
With `COc1ccc(CNC(=O)[C@H](O)[C@@H](N)Cc2ccccc2)cc1`, the growth is 113% with DU-145 prostate; 98.4% in the assay with K-562 leukemia; 108% in the assay with MALME-3M melanoma; 100% in the assay with MDA-MB-231 breast; 107% with RXF 393 renal; 92.7% in the assay on SF-268 CNS. The growth in the assay on SF-295 CNS is 97.9%; in the assay with SF-539 CNS it was 97.2%; in the assay on UACC-257 melanoma, 108%; with M14 melanoma, 105%; with HCT-15 colon, 107%; in the assay with HT29 colon, 103%. The growth in the assay on SNB-75 CNS was 86%; in the assay on SNB-19 CNS, 102%; in the assay with U251 CNS, 101%; in the assay with PC-3 prostate, 108%; in the assay with SK-MEL-5 melanoma, 105%; with UACC-62 melanoma it was 96.6%. The figures for the growth with LOX IMVI melanoma and with SK-MEL-28 melanoma were 97.6% and 107%, respectively.
Consider `COc1cc(C(=O)c2cc(C)c3[nH]c4ccc(O)cc4c3c2C)cc(OC)c1OC`, for which the growth in the assay on DU-145 prostate was -13.4% (active); with K-562 leukemia it was 7.07% (active); with MALME-3M melanoma, -8.11% (active); in the assay with MDA-MB-231 breast it was 28.3%; in the assay with RXF 393 renal, 31.9%; with SF-268 CNS, 24%. Also, the growth was 9.6% (active) in the assay on SF-295 CNS; 1.71% (active) in the assay on SF-539 CNS; 64.8% in the assay with UACC-257 melanoma; 22.3% with M14 melanoma; 8.88% (active) in the assay on HCT-15 colon; 14.5% in the assay with HT29 colon. Further, the growth in the assay on SNB-75 CNS is 37.3%; in the assay with SNB-19 CNS, 54.1%; in the assay with U251 CNS it was 11.5%; with PC-3 prostate, 24.9%; in the assay on SK-MEL-5 melanoma it was -49.4% (active); in the assay with UACC-62 melanoma it was 59.8%. The growth in the assay on LOX IMVI melanoma is 13%; in the assay on SK-MEL-28 melanoma, 55.7%.
Take `O=C(CCc1nnc(-c2c(Cl)cccc2Cl)o1)c1nc2ccccc2[nH]1`: the growth in the assay on DU-145 prostate is 82.2%; with K-562 leukemia it was 2.22% (active); in the assay on MALME-3M melanoma, 79.3%; in the assay with MDA-MB-231 breast, 38.3%; with RXF 393 renal, 81.5%; in the assay on SF-268 CNS, 68.1%. Further, the growth is 59.5% in the assay with SF-295 CNS; 95.2% with SF-539 CNS; 78.6% in the assay on UACC-257 melanoma; 55.8% in the assay with M14 melanoma; 81.5% with HCT-15 colon; 9.39% (active) in the assay on HT29 colon. Besides, the growth in the assay on SNB-75 CNS is 63.4%; in the assay with SNB-19 CNS it was 75.1%; with U251 CNS, 52.5%; in the assay with PC-3 prostate, 53.1%; in the assay with SK-MEL-5 melanoma, 67%; in the assay with UACC-62 melanoma, 42.3%. Moreover, the growth in the assay with LOX IMVI melanoma is 55.1%; in the assay with SK-MEL-28 melanoma, 82.7%.
Turning to `CCOC(=O)Nc1ccc(-c2nc(-c3cccc(OCCN4CCOCC4)c3)c(-c3ccnc(Br)c3)[nH]2)cc1`, the growth with DU-145 prostate is 67.2%; with K-562 leukemia it was 1.64% (active); in the assay on MALME-3M melanoma it was 40.3%; in the assay with MDA-MB-231 breast, 46.2%; with RXF 393 renal, -25.9% (active); in the assay on SF-268 CNS it was 62.3%. Besides, the growth is -53.9% (active) in the assay on SF-295 CNS; 23.4% with SF-539 CNS; 60% with UACC-257 melanoma; 57.4% in the assay with M14 melanoma; 11% with HCT-15 colon; 8.48% (active) in the assay on HT29 colon. Also, the growth in the assay on SNB-75 CNS is 3.74% (active); in the assay with SNB-19 CNS it was 50.6%; in the assay with U251 CNS, 26.5%; in the assay with PC-3 prostate it was 26.2%; in the assay with SK-MEL-5 melanoma, 38.1%; with UACC-62 melanoma, 32.9%. In addition, the values for the growth with LOX IMVI melanoma and in the assay with SK-MEL-28 melanoma were 14.1% and 30.6%, respectively.
For the molecule `CN1CCN(c2ccc(-c3cc4c(Nc5ccc(F)c(Cl)c5)ncnn4c3)cc2)CC1`, the growth in the assay with DU-145 prostate was 44.1%; with K-562 leukemia, 0.617% (active); with MALME-3M melanoma, 28.5%; with MDA-MB-231 breast it was 91.1%; in the assay on RXF 393 renal it was 79.8%; in the assay on SF-268 CNS, 69.2%. The growth with SF-295 CNS was 84.8%; in the assay with SF-539 CNS, 50.5%; with UACC-257 melanoma, 69.2%; in the assay with M14 melanoma it was 66.7%; in the assay with HCT-15 colon, -12.8% (active); in the assay with HT29 colon, 7.09% (active). The growth in the assay with SNB-75 CNS is 80.5%; with SNB-19 CNS, 103%; with U251 CNS, 66%; with PC-3 prostate, 80.8%; in the assay with SK-MEL-5 melanoma, 87.5%; in the assay on UACC-62 melanoma it was 53.2%. Besides, the growth in the assay with LOX IMVI melanoma was -53.6% (active); in the assay on SK-MEL-28 melanoma, 71.5%.

For the origin of these results see PubChem BioAssay (NCI).
